The list is not random: actives were taken first. Their share in the collection is about 19%.
IL-1B inflam inh = qHTS for Inhibitors of Inflammasome Signaling: IL-1-beta AlphaLISA Primary Screen; THP-1 LPS/ATP IL-1B secretion, AlphaLISA, 16 h; stronger effect = lower value; 360,000 compounds, 4.7% hits; activity change, % at 57.5 µM; in the data active means activity change below about -50%; inconclusive means mostly about -30% to -49%; further: on the % scale 0 is the no-effect control and ±100 the full control effect
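Secreted IL-1B measured by AlphaLISA bead assay after 16 h compound exposure of THP-1 cells; compounds (final up to 57.5 uM) added 1 h before LPS (250 ng/mL) and ATP (1.25 mM) stimulation; lower signal means less secretion.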
ASM inhibitor = Inhibitors of Secretory Acid Sphingomyelinase (S-ASM): qHTS | placental ASM, HMU-PC fluorogenic substrate, 60 min | Potency, µM (series often up to 57.5 µM), without a hit: top-dose activity change, negative = inhibition, usual class: inhibitors | 340,000 compounds, 0.006% hits | AID 504937, 2011; further: potency means the concentration at half of the fitted maximal effect
Target sequence (P17405 47-631 limits assumed): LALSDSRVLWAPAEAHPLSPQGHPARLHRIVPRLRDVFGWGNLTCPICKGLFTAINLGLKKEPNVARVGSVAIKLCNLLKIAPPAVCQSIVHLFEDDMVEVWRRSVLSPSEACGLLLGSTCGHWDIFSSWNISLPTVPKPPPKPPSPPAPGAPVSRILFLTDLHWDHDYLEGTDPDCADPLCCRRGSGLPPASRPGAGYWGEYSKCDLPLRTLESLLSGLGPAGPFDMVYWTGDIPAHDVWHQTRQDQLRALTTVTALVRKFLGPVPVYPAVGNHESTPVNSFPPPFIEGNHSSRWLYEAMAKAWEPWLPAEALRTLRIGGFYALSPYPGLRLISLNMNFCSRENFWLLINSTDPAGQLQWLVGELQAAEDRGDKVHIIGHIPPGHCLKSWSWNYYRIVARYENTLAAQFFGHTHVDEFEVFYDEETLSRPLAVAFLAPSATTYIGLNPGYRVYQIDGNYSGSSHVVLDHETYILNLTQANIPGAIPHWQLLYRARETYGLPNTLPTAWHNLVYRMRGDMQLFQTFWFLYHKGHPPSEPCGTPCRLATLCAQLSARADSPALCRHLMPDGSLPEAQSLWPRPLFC
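HMU-PC0 cleavage (9 uM final) by human placental ASM, 60 min at 37 °C following 10 min compound exposure at RT; stopped at pH 10, fluorescence Ex 386/Em 447 nm.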
TGFb inhibitor = qHTS for Inhibitors of TGF-b; 410,000 compounds, 1.2% hits; HepG2 CAGA-GFP TGF-b/SMAD3 reporter, GFP fluorescence, 18 h; TGF-beta stimulated, 500 pg/mL final; Potency, µM (highest dose often 46.1 µM), for the others: at the highest dose activity, negative = inhibition, hits mostly inhibitors; AID 588855, 2011; further: potency means the concentration at half of the fitted maximal effect; on the % scale 0 is the no-effect control and ±100 the full control effect; nearly all actives have a fitted effect of over 65% in size
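Smad-responsive CAGA-GFP expression was quantified in HEPG2 cells exposed to compounds and 500 pg/mL final TGF-beta for 18 h at 37 degrees C; unstimulated wells defined full inhibition.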
HepG2 viability = qHTS for Inhibitors of TGF-b: Cytotox Counterscreen. AID 588856, 2011. Potency, µM (titrated, usually from 46.1 µM), for inactives: top-dose activity change, negative = cytotoxicity, actives largely listed as cytotoxic. 410,000 compounds, 0.76% hits. HepG2 CAGA-GFP viability, ATP luminescence, 18 h; further: potency means the concentration at half of the fitted maximal effect
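HepG2 CAGA-GFP cells (1000/well, DMEM with 1% FBS) received compound, then TGF-beta at 500 pg/mL final, and were incubated 18 hours at 37 degrees C. Viability was read by CellTiter-Glo luminescence. Media-only wells were set as complete cell-killing and DMSO as no toxicity.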
TDP1 cell noCPT = qHTS for Inhibitors of human tyrosyl-DNA phosphodiesterase 1 (TDP1): qHTS in cells in absence of CPT; DT40 Tdp1-/- hTDP1 cells, no CPT, ATP luminescence, 48 h; 420,000 compounds, 15% hits; Potency, µM (top dose mostly 46.2 µM), inactives show at the top dose activity change, negative = growth inhibition, actives largely listed as inhibitors; further: potency means the concentration at half of the fitted maximal effect; on the % scale 0 is the no-effect control and ±100 the full control effect; nearly all actives have a fitted effect of over 55% in size
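Chicken DT40 Tdp1-/- cells complemented with human TDP1, screened without camptothecin (DMSO vehicle only), 400 cells/well. Compounds pin-transferred, cells incubated at 37 °C for at least 48 hr. Growth read as ATP-dependent luminescence (CellTiter-Glo, 30 min at RT).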
TDP1 cell CPT = qHTS for Inhibitors of human tyrosyl-DNA phosphodiesterase 1 (TDP1): qHTS in cells in presence of CPT; 420,000 compounds, 12% hits; AID 686979, 2013; Potency, µM (highest dose often 46.2 µM), for the others: at the top dose activity change, negative = growth inhibition, hits mostly inhibitors; chicken DT40 Tdp1-/-;hTDP1 cells + 20 nM CPT, ATP luminescence, 48 h; further: potency means the concentration at half of the fitted maximal effect; on the % scale 0 is the no-effect control and ±100 the full control effect; nearly all actives have a fitted effect of over 55% in size
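Chicken DT40 Tdp1-/- cells complemented with human TDP1, 400 cells/well, exposed to compounds plus 20 nM camptothecin for at least 48 h at 37 C; viability read as ATP content by CellTiter-Glo luminescence.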
Active calls of the source: *; ? = inconclusive; · = no result shown; [ ] = another dose, or the depositor's remark. Unless noted, the call rests on the fitted dose curve; in most records, active means well fitted curve in the direction sought with a large enough effect; inconclusive means small, poorly fitted or top-dose-only effect, or another doubt; inactive means no such curve, though single readings can be large; an effect the other way counts as inactive or inconclusive.

SMILES	IL-1B inflam inh	ASM inhibitor	TGFb inhibitor	HepG2 viability	TDP1 cell noCPT	TDP1 cell CPT
O=C(Nc1nc(-c2cc(F)ccc2F)cs1)C1=COCCO1	-13	-2%	-1%	0%	?	18µM*
CCOC(=O)C1=C(C)C(c2ccc(OC)cc2)NC(=O)N1 (stereo not given)	8	6%	0%	-3%	-15%	2%
CN(C)[C@@H]1C(=O)C(C(=O)NCN2CCCC2)=C(O)[C@@]2(O)C(=O)C3=C(O)c4c(O)cccc4[C@@](C)(O)C3C[C@@H]12 (stereo not given in full)	·	·	·	·	-1%[21.1 µM]	-15%[21.1 µM]
COc1ccc(-c2nnc3sc(-c4ccco4)nn23)cc1OC	-13	3%	?	-24%	-27%	1%
Cc1ccc(-n2nc(C)c3c(C)c(CCC(=O)NCc4ccccc4Cl)c(C)nc32)cc1C	·	·	-26%	-10%	?	-4%
Cc1coc2c1c(C)cc1oc(=O)c(CC(=O)N[C@@H](C)C(=O)O)c(C)c12	9	52%	2%	-1%	10%	2%
CCCN(Cc1nnc(-c2ccccc2Cl)o1)C(=O)COc1ccc(Cl)cc1	-10	-3%	-11%	-9%	?	?
COC(=O)C1=NNC2C(=O)N(C3CCCCC3)C(=O)C12 (stereo not given)	4	-1%	16%	4%	1%	3%
Cc1ccc(S(=O)(=O)N2CCOCC2)cc1C(=O)c1nccn1C	5	-2%	45%	24%	-5%	7%
CCOC(=O)c1cc(-c2ccccc2)n(CCC(=O)Nc2cc(OCC)ccc2OCC)c1C	·	·	0%	7%	?	16µM*
CCN(CC)CCn1c2ccccc2c2nc3ccccc3nc21	-97*	0%	?	-26%	23µM*	?
Cc1ccccc1N1CCN(C2CCCN(C(=O)CCc3c(C)noc3C)C2)CC1 (stereo not given)	-3	2%	0%	-23%	23µM*	?
O=C(CNC(=O)c1ccco1)N=Nc1c(O)n(CCc2ccccc2)c2ccccc12	128	-9%	?	-1%	3.7µM*	5.2µM*
CC(=O)N1CCN(S(=O)(=O)c2cccc(C(=O)N3CCN(S(=O)(=O)c4c(C)c(C)cc(C)c4C)CC3)c2)CC1	-15	·	-22%	-35%	21µM*	?
Cc1cccc(C(=O)OCC(=O)N(CC(C)C)c2c(N)n(Cc3ccccc3)c(=O)[nH]c2=O)c1C	-19	-1%	-3%	-14%	?	?
NC(=O)COc1c(-c2ccc(Br)o2)oc2ccccc2c1=O	?	340%	23%	-4%	?	-28%
O=C(c1cccs1)N1CCN(c2nc3ccc([N+](=O)[O-])cc3s2)CC1	0	·	22%	9%	-20%	-9%
CC(C1CC1)N(C(=O)c1ccccc1[N+](=O)[O-])c1ccccc1 (stereo not given)	-14	1%	-1%	-11%	8.2µM*	21µM*
Cc1c(C(=O)COC(C)(C)C)[nH]c2ccccc12	-1	-2%	4%	3%	?	21µM*
N#Cc1c(/N=C/c2ccccc2)oc(-c2ccccc2)c1-c1ccccc1	-16	9%	-4%	-2%	?	?
Cc1ccc2nc(-c3cccc(NC(=O)CSc4ccc(Cl)cc4)c3)oc2c1	·	·	·	-8%	9.2µM*	26µM*
CC(C(=O)c1c[nH]c(C(N)=O)c1)c1ncc(C(F)(F)F)cc1Cl (stereo not given)	20	1%	2%	5%	6%	24%
C[C@H](CO)N1C[C@H](C)[C@@H](CN(C)S(=O)(=O)c2ccc(Oc3ccccc3)cc2)OCc2cnnn2CCCC1=O	12	·	8%	3%	0%	14%
CC(=O)Nc1sc(C)c(C)c1C(=O)OCC(=O)Nc1cccc(C)c1	-59*	-1%	?	-13%	16µM*	16µM*
CCOC(=O)C1(CC2CCCCO2)CCN(C(=O)Nc2ccc(C)c(C)c2)CC1 (stereo not given)	-4	-3%	8%	1%	-1%	6%
SMILES	IL-1B inflam inh	ASM inhibitor	TGFb inhibitor	HepG2 viability	TDP1 cell noCPT	TDP1 cell CPT
Cc1cc(C)n(-c2ccc(C(=O)Nc3cccc(S(=O)(=O)N4CCCC4)c3)cc2)n1	1	-1%	-3%	-17%	9.2µM*	18µM*
CCOc1ccccc1CN1CCN(Cc2ccc3cccc(OC)c3n2)CC1CCO (stereo not given)	30	12%	-13%	-30%	?	?
C=CCNC(=O)/C(C#N)=C/c1ccccc1OCc1ccc(C(=O)OC)cc1	-3	72%	?	-28%	7.3µM*	2.9µM*
COc1ccc(/C=C/c2onc(C)c2S(=O)(=O)N2CCC(C(=O)N3CCCCC3)CC2)cc1	·	·	?	-3%	?	?
CC(=O)N1CCN(c2ccc(NC(=O)c3ccc(Br)o3)cc2Cl)CC1	?	0%	-11%	-22%	26µM*	16µM*
C=CCc1cc(Cl)ccc1OCCCn1ccnc1	21	-1%	-12%	-25%	21µM*	?
O=C(CNC(=O)c1ccc(S(=O)(=O)N2CCCC2)cc1)N/N=C/c1ccc(Cl)cc1	-13	-1%	1%	-8%	?	?
COc1ccc(CN(Cc2ccco2)C(=O)c2ccccc2F)cc1	·	·	0%	-15%	16µM*	16µM*
COc1ccc(Cl)cc1NC(=O)C/C(C)=N/NC(=O)C(=O)NCc1ccccc1	-21	-5%	4%	2%	-30%	1%
COC(=O)CCNC(=O)N1CCN(c2nnc(C)c3c(C)n(-c4ccccc4)nc23)CC1	·	·	-1%	4%	-14%	-2%
CCOc1ccc(NC(=O)Cn2cc(C(=O)c3cccs3)c3ccccc32)cc1	·	·	-28%	-17%	?	?
CC(=O)Nc1cccc(-c2ccnc3c2CC(C)(C(=O)Nc2cccc(C(C)=O)c2)O3)c1 (stereo not given)	-16	·	-1%	-4%	6.5µM*	5.8µM*
O=C(Nc1cccc(S(=O)(=O)N2CCCCC2)c1)c1ccc(OCC2CCCO2)cc1 (stereo not given)	-15	1%	2%	-3%	16µM*	21µM*
C=CCn1c(SCC(=O)c2ccc(O)c(O)c2)nnc1-c1cccc(Cl)c1	-6	-6%	?	-38%	15µM*	15µM*

Assay outcomes as filed in PubChem BioAssay.
